The record followed here is PubChem BioAssay (Tox21).

Structures are written as SMILES. Calls of active or inactive are those of the source. Calls come from the whole dose curve; as a rule, active = well fitted activation curve with a large enough effect in the repeat runs; inconclusive = weak or mixed curves; inactive = flat fitted curve, though single readings scatter. Starred links: 1 amine or outer side, 2 acyl side, 3 side chain; linkers in the order of their positions; H or OH if unused. Positions of bridges follow the written chain, without caps; N, C: chain ends. Non-standard residues stand in square brackets, D forms with d. Residues, ends and D or L forms follow the SMILES beside them. Chains are numbered I, II in the order given. Actinocin(9to1) = Cc1c2oc3c(C)ccc(C(=O)[*:1])c3nc-2c(C(=O)[*:2])c(N)c1=O; NMeV = CN[C@H](C(=O)O)C(C)C; Sar = CNCC(=O)O

For the assay, the target named is Androgen receptor (Homo sapiens) (UniProt P10275). Put plainly: qHTS assay to identify small molecule agonists of the androgen receptor (AR) signaling pathway using the MDA cell line (AID 743040; note: nearly all actives have a fitted effect of over 20% in size). The conditions noted are these: MDA-kb2 AR-luc cells, MMTV luciferase, 16 h; series mostly up to 70.3 µM. The source says: National Center for Advancing Translational Sciences [NCATS]
Androgen receptor (Homo sapiens), sequence (P10275 whole entry, looked up): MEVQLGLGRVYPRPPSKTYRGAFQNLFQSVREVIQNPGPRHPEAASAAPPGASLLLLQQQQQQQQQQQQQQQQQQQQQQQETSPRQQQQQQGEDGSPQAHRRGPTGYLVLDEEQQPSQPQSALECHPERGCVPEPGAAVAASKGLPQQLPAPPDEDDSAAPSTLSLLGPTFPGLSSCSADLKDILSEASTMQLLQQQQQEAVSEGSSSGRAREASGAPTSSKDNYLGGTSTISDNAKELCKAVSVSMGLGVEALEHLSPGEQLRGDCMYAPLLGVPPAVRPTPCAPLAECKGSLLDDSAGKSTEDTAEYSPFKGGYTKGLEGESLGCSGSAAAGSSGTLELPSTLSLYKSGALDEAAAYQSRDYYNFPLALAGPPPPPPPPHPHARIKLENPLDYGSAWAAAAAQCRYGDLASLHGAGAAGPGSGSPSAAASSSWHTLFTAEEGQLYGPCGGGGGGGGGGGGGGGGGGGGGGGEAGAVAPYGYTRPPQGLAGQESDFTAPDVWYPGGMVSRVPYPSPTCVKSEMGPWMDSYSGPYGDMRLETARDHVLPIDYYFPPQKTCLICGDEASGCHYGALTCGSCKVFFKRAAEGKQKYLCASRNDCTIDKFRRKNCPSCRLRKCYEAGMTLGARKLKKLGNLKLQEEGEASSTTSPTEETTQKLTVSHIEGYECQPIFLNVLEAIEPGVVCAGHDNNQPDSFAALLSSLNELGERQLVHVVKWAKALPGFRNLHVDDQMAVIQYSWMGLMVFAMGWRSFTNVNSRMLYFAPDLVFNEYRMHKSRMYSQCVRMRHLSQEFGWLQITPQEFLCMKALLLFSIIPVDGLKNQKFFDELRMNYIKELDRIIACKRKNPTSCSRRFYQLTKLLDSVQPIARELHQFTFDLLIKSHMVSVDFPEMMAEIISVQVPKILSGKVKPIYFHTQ
NIH Chemical Genomics Center [NCGC]
U.S. Environmental Protection Agency [EPA]
National Institutes of Environmental Health Sciences [NIEHS]
National Toxicology Program [NTP]
U.S. Food and Drug Administration [FDA]
Androgen receptor (AR), a nuclear hormone receptor, plays a critical role in AR-dependent prostate cancer and other androgen related diseases. Endocrine disrupting chemicals (EDCs) and their interactions with steroid hormone receptors like AR may cause disruption of normal endocrine function as well as interfere with metabolic homeostasis, reproduction, developmental and behavioral functions. To identify the compounds that activate AR signaling, MDA-kb2 AR-luc cell line (from ATCC, deposited by Wilson et al.) was used to screen the Tox21 10K compound library. MDA-kb2 AR-luc cell line is human breast carcinoma cell line that was stably transfected with a luciferase reporter gene under control of the MMTV promoter containing response elements for both androgen receptor (AR) and glucocorticoid receptor (GR).
Tox21 Assay Protocol Summary:
MDA-kb2 AR-luc cells were dispensed at 3,000 cells/5 uL/well of culture medium into white wall/solid-bottom 1536-well plates using a Multidrop Combi (ThermoFisher Scientific, Waltham, MA) dispenser. After the assay plates were incubated at 37C and 0% CO2 for 5 h, 23 nL of compounds dissolved in DMSO, positive controls or DMSO only was transferred to the assay plate by a Pintool station (Kalypsys, San Diego, CA). The plates were incubated at 37C and 0% CO2 for 16 h. Then 4 uL of ONE-Glo reagent (Promega, Madison, WI) was added to each plate using a Bioraptr Flying Reagent Dispenser (FRD) workstation (Beckman Coulter, Indianapolis, IN, USA) and luminescence was quantified on a ViewLux (PerkinElmer, Shelton, CT) plate reader after 30 min incubation at room temperature.
A general note: qHTS replaces the single test concentration by a dilution series.
With `CC1=CC(=O)c2ccccc2C1=O`, the compound was classed as inactive.
To `COc1ccc(Cc2cnc(N)nc2N)cc1OC` belongs “inactive”.
Consider `CC(C)CCOCc1ccccc1`, for which the compound was called inactive.
To `Nc1ccc(O)cc1` belongs “inactive”; to `Nc1cc(Cl)c(-c2cc(Cl)c(N)cc2Cl)cc1Cl`, “inactive”; to `CC1COC(=O)O1` (configuration not stated), “inactive”.
Turning to `Cc1cc(OCCOCC[N+](C)(C)Cc2ccccc2)ccc1C(C)(C)CC(C)(C)C`, the call was inactive.
Regarding `CCN(CC)C(=S)SSC(=S)N(CC)CC`, the result was inactive.
For `Oc1ccc(Cl)cc1Cc1cc(Cl)ccc1O` the value was “inactive”; for `Cc1c2oc3c(C)ccc(C(=O)N[C@@H]4C(=O)N[C@H](C(C)C)C(=O)N5CCC[C@H]5C(=O)N(C)CC(=O)N(C)[C@@H](C(C)C)C(=O)O[C@@H]4C)c3nc-2c(C(=O)N[C@@H]2C(=O)N[C@H](C(C)C)C(=O)N3CCC[C@H]3C(=O)N(C)CC(=O)N(C)[C@@H](C(C)C)C(=O)O[C@@H]2C)c(N)c1=O` (I: T[dV]P[Sar][NMeV] / II: T[dV]P[Sar][NMeV]; ester I:1-I:C, II:1-II:C; linker I:N-II:N via Actinocin(9to1)), “inactive”; for `CCc1ccc(C(c2ccc(CC)cc2)C(Cl)Cl)cc1`, “inactive”.
In the case of `CCCC(=O)c1ccccc1`, the call was inactive.
To `COc1cc(C(=S)N2CCOCC2)ccc1O` belongs “inactive”; to `CCCCCCCCCCCCc1ccccc1O`, “inactive”.
To `CCC(C)(Oc1ccc(C2(c3ccc(OC(C)(CC)C(=O)O)cc3)CCCCC2)cc1)C(=O)O` (configuration not stated) belongs “inactive”.
Consider `BrC1CCC(Br)C(Br)CCC(Br)C(Br)CCC1Br` (configuration not stated), for which the compound was classed as inactive.
`CC(C)(O)CCC(C)(C)O`: the outcome was inactive.
Regarding `COC(=O)c1cccc(C(=O)OC)c1`, the compound was classed as inactive.
For `CN1C(=O)c2ccc([N+](=O)[O-])cc2C1=O` the value was “inactive”; for `CCCCCCCCCCCCCC[P+](CCCC)(CCCC)CCCC`, “inactive”.
With `Cc1c(O)cccc1C(=O)N[C@@H](CSc1ccccc1)[C@H](O)CN1C[C@H]2CCCC[C@H]2C[C@H]1C(=O)NC(C)(C)C`, the result was inactive.
Turning to `Nc1nc(=S)c2[nH]cnc2[nH]1`, the call was inactive.
Consider `CCOc1ccc2c(c1)C(C)=CC(C)(C)N2`, for which the call was inactive.
To `Cc1ccc(-c2cc(C(F)(F)F)nn2-c2ccc(S(N)(=O)=O)cc2)cc1` belongs “inactive”; to `CCN(CC)C(=O)Nc1ccc(OCC(O)CNC(C)(C)C)c(C(C)=O)c1` (configuration not stated), “inactive”.
For `Cc1ccc(S(=O)(=O)Oc2ccc(N=Nc3ccc(-c4ccc(N=Nc5c(O)ccc6cc(S(=O)(=O)O)cc(S(=O)(=O)O)c56)c(C)c4)cc3C)cc2)cc1`, the call was inactive.
As for `O=Nc1ccc(Nc2ccccc2)cc1`, the compound was classed as inactive.
For `CC(=O)Nc1ccc(C(=O)CCl)cc1` the value was “inactive”.
To `C=CC(=O)OCCCCCCOC(=O)C=C` belongs “inactive”; to `CCOc1ccccc1C(N)=O`, “inactive”.
To `OCC(CO)N[C@H]1C[C@](O)(CO)[C@@H](O)[C@H](O)[C@H]1O` belongs “inactive”; to `Oc1c(Cl)cc(Cl)c(Cl)c1Cc1c(O)c(Cl)cc(Cl)c1Cl`, “inactive”.
